# Measurements from the supplement of paper PMC4166925.
# ± gives the standard deviation of the averaged measurements. In all, about 33,000 sequences were measured (“E-score (dimensionless, -0.5 to 0.5)”: median about -0.046, highest 2% from about 0.36 on). Many of the other results were omitted from the sample, so the highest values are more common in it than they were.
# Tested on: T1, SpTbr T-box DNA-binding domain (GST fusion)
# T1 sequence: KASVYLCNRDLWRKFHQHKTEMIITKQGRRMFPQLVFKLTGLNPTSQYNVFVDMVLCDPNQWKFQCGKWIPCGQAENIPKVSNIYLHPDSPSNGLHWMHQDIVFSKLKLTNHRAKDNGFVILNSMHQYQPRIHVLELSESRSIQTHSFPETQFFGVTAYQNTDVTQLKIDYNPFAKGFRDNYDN
# Assay: PBM E-score of 8-mer (E-score (dimensionless, -0.5 to 0.5)); Tbr is Tbrain of the sea star Patiria miniata (Pm) or the sea urchin Strongylocentrotus purpuratus (Sp); higher = stronger binding preference
# Settings: the construct has about 5 more residues each side
# Method in brief: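 Each ungapped 8-mer received an enrichment E-score from the Universal PBM Analysis Suite, averaged over duplicate arrays. The proteins were Tbr T-box DNA-binding domains, covering the whole T-box plus about five flanking residues, fused to GST and expressed in BL21 E. coli at 20 °C before glutathione affinity purification. Universal Agilent oligonucleotide arrays were made double-stranded by primer extension and incubated with 200 nM protein in PBS (pH 7.5). The arrays were then scanned and quantified, and every 8-mer was scored from probe intensities.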
row,Sequence,PBM E-score of 8-mer
1,CAGTGTGA,0.393 ± 0.0076
2,AACCTTCA,-0.0641 ± 0.013
3,ATATGTGA,0.242 ± 0.055
4,ACAGCTTC,0.208 ± 0.017
5,ACGTTAAC,0.255 ± 0.013
6,GTTTGACA,0.332 ± 0.036
7,AGTTGACA,0.4138 ± 0.001
8,ACACATAA,0.269 ± 0.016
9,AGTGCGGA,0.257 ± 0.023
10,CACTCAAG,0.106 ± 0.095
11,CATCACAA,0.204 ± 0.042
12,AGGACTAT,-0.234 ± 0.035
13,GCGAGATA,0.105 ± 0.0039
14,TCTGTCAA,0.109 ± 0.046
15,CCAGCTTC,-0.142 ± 0.058
16,GACGTTCC,-0.197 ± 0.016
17,ATCGCGAG,0.255 ± 0.0054
18,ACGCACCG,0.0314 ± 0.086
19,AAGTGTAG,0.144 ± 0.0052
20,GGCAGGGA,-0.182 ± 0.062
21,CTACCGAG,-0.07 ± 0.013
22,ATAACACC,0.457 ± 0.0069
23,GACAGTGC,0.152 ± 0.025
24,CGTGAACA,0.3774 ± 0.003
25,ACAAAACA,0.0943 ± 0.064

row,Sequence,PBM E-score of 8-mer
1,CTGGCCCC,-0.113 ± 0.035
2,ACCACACC,0.369 ± 0.029
3,CTAGGTGC,0.3603 ± 0.003
4,CACCGCCG,0.151 ± 0.1
5,GCCTAAGA,-0.128 ± 0.039
6,CCCGAGGG,-0.341 ± 0.026
7,ACCTACTA,0.17 ± 0.057
8,AGGCGCGC,0.185 ± 0.039
9,CCCACCTA,0.282 ± 0.013
10,ACCTTAGC,0.211 ± 0.014
11,ATCTGGCG,0.0377 ± 0.0091
12,ATGCGACA,0.285 ± 0.0073
13,CACCTTTC,0.379 ± 0.024
14,ATAGATGA,-0.0521 ± 0.016
15,ATTGACAG,0.102 ± 0.07
16,AGAGTGTC,0.359 ± 0.0099
17,AGCAACCA,-0.0779 ± 0.012
18,ACCTGTCG,0.37 ± 0.011
19,AATGTGTA,0.207 ± 0.05
20,GCATGGGC,-0.0364 ± 0.0065
21,CACACGGC,0.151 ± 0.069
22,CATCGATA,-0.00022 ± 0.06
23,CGCACCCA,0.372 ± 0.029
24,ACACACTC,0.307 ± 0.019
25,ATCAAATA,-0.182 ± 0.015

row,Sequence,PBM E-score of 8-mer
1,ATCCCAGA,-0.0492 ± 0.043
2,CTGCGAGA,0.185 ± 0.0098
3,ACTGACAA,0.165 ± 0.0096
4,CGGTGCTA,0.258 ± 0.035
5,AGGTGGGC,-0.0803 ± 0.021
6,GAATCAGA,-0.0679 ± 0.055
7,CTCGCGAA,0.389 ± 0.012
8,AGGTGTAA,0.475 ± 0.011
9,GTCGCAAA,0.0958 ± 0.038
10,TCTGCGAA,0.202 ± 0.04
11,CACCAATG,0.179 ± 0.0061
12,AACCACTT,-0.0435 ± 0.018
13,AGTTGCGG,0.126 ± 0.029
14,ATTGAAGG,-0.0895 ± 0.13
15,CTTTAAGC,-0.136 ± 0.004
16,ACTAGGTA,-0.0768 ± 0.014
17,AATCACAC,0.457 ± 0.011
18,CACAGCAG,-0.0256 ± 0.044
19,CACCTCGC,0.439 ± 0.012
20,CGTGCTAC,0.128 ± 0.0037
21,ATGGTGTG,0.39 ± 0.023
22,GTGGCCGA,0.0547 ± 0.071
23,CTGCGAAG,0.2479 ± 0.0022
24,CACCTTGG,0.45 ± 0.005
25,ACACCCTG,0.415 ± 0.024

row,Sequence,PBM E-score of 8-mer
1,AACCTAAC,-0.0237 ± 0.04
2,CATGGGCC,-0.352 ± 0.015
3,AGCGCGAG,0.306 ± 0.017
4,AAAGTAGC,-0.0267 ± 0.0034
5,CATCGCAC,0.376 ± 0.019
6,GTGGCAAA,0.309 ± 0.024
7,CATGCTAA,0.0578 ± 0.029
8,AAGTGTAC,0.00907 ± 0.056
9,CGCACCAA,0.2705 ± 0.0014
10,CCTAACAA,0.161 ± 0.035
11,GACACATC,0.363 ± 0.028
12,AAGTGTCG,0.425
13,CACCTGAA,0.29 ± 0.0089
14,GCACACGA,-0.113 ± 0.11
15,ACTCTTCT,-0.224 ± 0.0037
16,GATGACAA,0.278 ± 0.026
17,CTTACCTA,-0.163 ± 0.054
18,AGGTGCCG,0.421 ± 0.0055
19,ACAATTCA,0.163 ± 0.069
20,CCACGTGC,0.114 ± 0.074
21,ATTCGCGA,0.392 ± 0.02
22,AAGCAAGG,-0.0863 ± 0.017
23,ACGTGACC,0.135 ± 0.082
24,AGTGAGAA,0.422 ± 0.014
25,CACCTCTG,0.3929 ± 0.0014

row,Sequence,PBM E-score of 8-mer
1,ACAGAACA,-0.0577 ± 0.043
2,CGCGACCG,0.29 ± 0.031
3,ATTGCGAA,0.284 ± 0.041
4,AAGACGAT,-0.0524 ± 0.029
5,AGTTCACC,-0.00201 ± 0.066
6,GCACATCC,0.137 ± 0.0032
7,CGGCCCAG,-0.2798 ± 0.0014
8,AGCACTTG,0.168 ± 0.018
9,AATAGCCC,-0.194 ± 0.016
10,GTAGGTGA,0.379 ± 0.023
11,AGACTCGG,-0.23 ± 0.019
12,GTCCACAA,0.153 ± 0.039
13,AGTTCTGA,-0.131 ± 0.043
14,TGGGTGAA,-0.137 ± 0.0066
15,CGTGTTAA,0.409 ± 0.0099
16,AGCGAACA,0.078 ± 0.037
17,CCTCTGCA,-0.1407 ± 0.00062
18,GGTGTTGA,0.4631 ± 0.0038
19,CTTAGTGA,0.0752 ± 0.0019
20,CATTCACG,0.238 ± 0.024
21,ATCAGATA,-0.0339 ± 0.043
22,GTCAAGGA,-0.0692 ± 0.085
23,ACACCCCC,0.363 ± 0.015
24,CTGCGATC,0.106 ± 0.1
25,CACCAAGC,0.129 ± 0.017

row,Sequence,PBM E-score of 8-mer
1,ACCGACAT,-0.042 ± 0.038
2,CTTGTGAA,0.353 ± 0.034
3,TCTTGTCA,0.24 ± 0.014
4,TGTTAACA,0.421 ± 0.029
5,AGCAACAG,-0.0121 ± 0.0042
6,AGTCACGC,0.3794 ± 0.0033
7,GATGCGAC,0.216 ± 0.022
8,GTCGCGTA,0.0514 ± 0.011
9,AGGTGATA,0.428 ± 0.015
10,GGGTGGCA,0.288 ± 0.014
11,GCGCGAGC,0.298 ± 0.053
12,AAACCTGT,0.0331 ± 0.12
13,AAGGTACG,-0.0434 ± 0.066
14,ATCAGTGG,-0.149 ± 0.015
15,GGTACTCA,-0.0116 ± 0.057
16,ATATAGGC,-0.0504 ± 0.058
17,TGGGGTAA,-0.1604 ± 0.001
18,CCCGACAG,0.0718 ± 0.038
19,ATGTCACC,0.323 ± 0.0098
20,ATAGCCAT,-0.118 ± 0.018
21,CCCACCCG,0.0685 ± 0.054
22,CCCCAGCC,-0.0674 ± 0.013
23,GTCGCCCA,0.198 ± 0.0069
24,GCCACACC,0.421 ± 0.036
25,GCGTGTTA,0.302 ± 0.018

row,Sequence,PBM E-score of 8-mer
1,ACTGTTAG,0.195 ± 0.048
2,AGGGTGTA,0.307 ± 0.035
3,GGGTGTAC,-0.0335 ± 0.078
4,CGGCGTGA,0.33 ± 0.047
5,ACTTCTAC,0.037 ± 0.013
6,ACTCTCCG,-0.0225 ± 0.053
7,GCGTGTAA,0.0697 ± 0.022
8,ACCGTTCC,-0.000825 ± 0.11
9,GAGACCTC,-0.305 ± 0.013
10,CCACTTCC,0.072 ± 0.0026
11,GTGCCAAC,0.4114 ± 0.0035
12,CCAATAAG,-0.199 ± 0.0037
13,AACACGTG,0.36 ± 0.008
14,AGTTGCGC,0.13 ± 0.063
15,GGTTCGCA,0.378 ± 0.0054
16,GCGACAAC,0.369 ± 0.007
17,ACGGTGCG,0.298 ± 0.024
18,TGCGTTAA,0.208 ± 0.026
19,GTGCGACA,0.398 ± 0.012
20,CGCAAGAC,0.07366 ± 4.2e-05
21,AGCTAACG,0.236 ± 0.016
22,AGGCAGAC,-0.227 ± 0.0024
